Assay [1] is described as follows: ATG_E_Box_CIS: Attagene CIS-FACTORIAL HepG2 Assay for human Enhancer Box (E-box) (AID 2282936). Particulars: HepG2 E-box cis-reporter transcription, actives raise or lower the signal. The procedure, abridged:
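E-box-driven reporter transcripts measured in transiently transfected HepG2 after 24 h exposure: RNA reverse-transcribed, PCR-amplified, fluorescently labelled, digested and resolved by capillary electrophoresis. Gain or loss relative to DMSO.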

Assay [2] is described as follows: ATG_M_61_CIS: Attagene CIS-FACTORIAL HepG2 Assay for M61 Transcription Factor (Internal Marker) (AID 2282937). As to conditions: HepG2 Attagene CIS-FACTORIAL M61 internal marker reporter; actives raise or lower the signal. In outline: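 Multiplexed reporter mRNA assay, HepG2 human hepatoma cells, 24 h treatment. Signal: FAM-labelled, HpaI-digested RT-PCR fragments by CE. Fit: bidirectional, baseline DMSO.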

Assay [3] in a line: ATG_EGR_CIS: Attagene CIS-FACTORIAL HepG2 Assay for human Early Growth Response 1 (EGR1) (AID 2282938). As to conditions: HepG2 Attagene CIS-FACTORIAL EGR reporter mRNA; actives raise or lower the signal. The procedure, abridged:
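Multiplexed cis-reporter system in human hepatoma HepG2 cells, transiently transfected. Cells are dosed for 24 h; reporter transcripts are amplified, fluorescently tagged and sized by capillary electrophoresis, with DMSO as negative control.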

Assay [4] can be described thus: ATG_M_19_CIS: Attagene CIS-FACTORIAL HepG2 Assay for M19 Transcription Factor (Internal Marker) (AID 2282939). As to conditions: HepG2 Attagene CIS-FACTORIAL M19 internal marker reporter; actives raise or lower the signal. In outline:
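Internal marker readout, fitted in both directions against DMSO, from HepG2 cells carrying transfected cis-element reporter constructs; RT-PCR and capillary electrophoresis of reporter mRNA after 24 h exposure.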

Assay [5] is described as follows: ATG_Ets_CIS: Attagene CIS-FACTORIAL HepG2 Assay for human Erythroblast Transformation Specific (ETS) (AID 2282941). Particulars: HepG2 ETS cis-reporter transcription, actives raise or lower the signal. The procedure, abridged:
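Bidirectional fit versus DMSO of reporter mRNA signal, detected by RT-PCR and capillary electrophoresis in HepG2 cells transiently transfected with cis-element reporters and dosed 24 h.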

Assay [6] concerns the target Hepatocyte nuclear factor 3-beta (Homo sapiens) (UniProt Q9Y261). In words: ATG_FoxA2_CIS: Attagene CIS-FACTORIAL HepG2 Assay for human Forkhead box A2 (FOXA2) (AID 2282942). Particulars: HepG2 cis-reporter transcription factor activity, 24 h; actives raise or lower the signal. The procedure, abridged:
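Multiplexed cis-element reporter assay in transiently transfected HepG2. Twenty-four hours post-dosing, RNA was reverse-transcribed, amplified, FAM-labelled, HpaI-digested and separated by CE. Activity gain or loss relative to DMSO.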

The nature of assay [7]: ATG_FoxO_CIS: Attagene CIS-FACTORIAL HepG2 Assay for human Forkhead box O (FoxO) (AID 2282943). Particulars: HepG2 Attagene cis-reporter, FoxO element, mRNA; actives raise or lower the signal. In outline:
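Endogenous transcription factor activity read from multiplexed cis-promoter reporter transcripts in transiently transfected HepG2, 24 h after dosing. Reporter RNA measured via RT-PCR plus capillary electrophoresis of FAM-labeled products; gain or loss relative to DMSO.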

The nature of assay [8]: ATG_GATA_CIS: Attagene CIS-FACTORIAL HepG2 Assay for human GATA Binding Protein (AID 2282944). Particulars: HepG2 GATA cis-element reporter, Attagene multiplex mRNA; actives raise or lower the signal. In outline:
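Reporter transcripts from a GATA cis-regulated unit, among multiplexed reporters in transfected HepG2 cells, were measured by RT-PCR with capillary electrophoresis after 24 h dosing. Induction or loss scored relative to DMSO.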

Assay [9] can be described thus: ATG_GLI_CIS: Attagene CIS-FACTORIAL HepG2 Assay for human Zinc Finger Protein GLI1 (AID 2282945). Particulars: HepG2, Attagene cis-factorial reporter mRNA, GLI element; actives raise or lower the signal. The procedure, abridged:
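Bidirectional curve fits relative to DMSO, using reporter mRNA levels from RT-PCR plus capillary electrophoresis. Cells were HepG2 transiently carrying cis-regulated reporter constructs, harvested 24 h after dosing.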

Assay [10] is described as follows: ATG_ERE_CIS: Attagene CIS-FACTORIAL HepG2 Assay for Estrogen Response Element (ERE) (AID 2282940). As to conditions: HepG2 ERE cis-reporter, Attagene RNA transcript; actives raise or lower the signal. The procedure, abridged:
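After 24 h compound treatment, RNA from transfected HepG2 cells was reverse-transcribed, reporter cDNA PCR-amplified, FAM-labelled, HpaI-cut and resolved by capillary electrophoresis. ERE-driven cis reporter transcripts reflect endogenous factors; gain or loss scored against DMSO.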

Here are results for 20 compounds from PubChem BioAssay (EPA / NIEHS).

By AC50 is commonly meant the midpoint of the concentration-response curve, whichever way the signal moves.

Calls of active or inactive are those of the source. The calls were made as follows: active = hit-call score of the fitted dose curve at least 0.9, where 1 is the maximum; inactive = score below 0.9.

Hepatocyte nuclear factor 3-beta (Homo sapiens), sequence (Q9Y261 whole entry, looked up): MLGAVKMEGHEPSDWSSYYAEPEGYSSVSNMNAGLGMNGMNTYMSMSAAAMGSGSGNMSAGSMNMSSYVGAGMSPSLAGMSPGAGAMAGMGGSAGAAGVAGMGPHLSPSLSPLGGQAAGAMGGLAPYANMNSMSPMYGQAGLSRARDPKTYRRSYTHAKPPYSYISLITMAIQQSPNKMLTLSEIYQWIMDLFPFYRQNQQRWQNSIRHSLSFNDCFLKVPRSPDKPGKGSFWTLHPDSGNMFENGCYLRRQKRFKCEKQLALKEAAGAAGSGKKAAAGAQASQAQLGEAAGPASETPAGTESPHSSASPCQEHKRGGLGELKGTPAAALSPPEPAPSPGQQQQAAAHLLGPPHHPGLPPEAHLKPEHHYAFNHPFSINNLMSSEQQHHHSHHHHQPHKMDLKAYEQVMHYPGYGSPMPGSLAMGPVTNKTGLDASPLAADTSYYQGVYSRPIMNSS

Take `Cc1[nH]cnc1C[C@H]1CCc2c(C)c3ccccc3n2C1=O`: the result in [1], in [2], in assay [4], in assay [5], in assay [6] and in [7] was inactive. The compound was called inactive in assay [8] and in assay [9]. The AC50 in assay [3] is 29.7 µM (active).
For `O=C(OC[C@H]1O[C@@H](OC(=O)c2cc(O)c(O)c(OC(=O)c3cc(O)c(O)c(O)c3)c2)[C@H](OC(=O)c2cc(O)c(O)c(OC(=O)c3cc(O)c(O)c(O)c3)c2)[C@@H](OC(=O)c2cc(O)c(O)c(OC(=O)c3cc(O)c(O)c(O)c3)c2)[C@@H]1OC(=O)c1cc(O)c(O)c(OC(=O)c2cc(O)c(O)c(O)c2)c1)c1cc(O)c(O)c(OC(=O)c2cc(O)c(O)c(O)c2)c1`, the result in assay [1], in [2], in assay [3], in assay [4], in assay [5] and in assay [6] was inactive. Also, the call in assay [7], in assay [8] and in assay [9] was inactive.
In the case of `CCCCC(CC)COC(=O)CCCCCCCCC(=O)OCC(CC)CCCC` (stereo unspecified), the result in assay [1], in assay [2], in assay [3], in [4], in assay [10] and in assay [5] was inactive. Besides, the compound was called inactive in [6], in assay [7], in assay [8] and in assay [9].
Consider `Cc1ccc(N)cc1O`, for which the result in assay [1], in assay [2], in assay [3], in [4], in assay [10] and in [5] was inactive. Besides, the compound was called inactive in assay [6], in [7], in assay [8] and in assay [9].
Regarding `CC[C@H]1OC(=O)[C@H](C)[C@@H](O[C@H]2C[C@@](C)(OC)[C@@H](O)[C@H](C)O2)[C@H](C)[C@@H](O[C@@H]2O[C@H](C)C[C@H](N(C)C)[C@H]2O)[C@](C)(O)C[C@@H](C)C(=O)[C@H](C)[C@@H](O)[C@]1(C)O`, the outcome in assay [1], in assay [2], in assay [3], in [4], in [5] and in [6] was inactive. The result in assay [7], in assay [8] and in assay [9] was inactive.
For the compound `O=c1n(CC2CO2)c(=O)n(CC2CO2)c(=O)n1CC1CO1` (stereo unspecified), the result in assay [1], in assay [2], in assay [4], in assay [10], in assay [6] and in assay [8] was inactive. Further, in assay [9], the result was inactive. For the same compound, the AC50 in [3] was 100 µM (active); in assay [5] it was 100 µM (active); in assay [7] it was 31.7 µM (active).
As for `CC(C)CCCCCCOC(=O)c1ccc(C(=O)OCCCCCCC(C)C)c(C(=O)OCCCCCCC(C)C)c1`, the outcome in assay [1], in assay [2], in assay [3], in [4], in [5] and in assay [6] was inactive. Also, the compound was classed as inactive in assay [7], in assay [8] and in assay [9].
With `O=c1[nH]c2ccc(S(=O)CCN3CCC(Cc4ccc(F)cc4)CC3)cc2o1` (stereo unspecified), the result in [1], in assay [2], in assay [4], in assay [10], in assay [5] and in [6] was inactive. In addition, the compound was classed as inactive in assay [7], in assay [8] and in assay [9]. Further, the AC50 in [3] is 121 µM (active).
`Clc1nc(Cl)c(Cl)c(Cl)c1Cl`: the result in assay [1], in assay [2], in [3], in [4], in assay [5] and in assay [6] was inactive. For the same compound, the call in [7], in [8] and in assay [9] was inactive.
With `CCOC(=O)CC(CC(=O)OCC)(OC(C)=O)C(=O)OCC`, the outcome in assay [1], in [2], in assay [3], in assay [4], in [5] and in [6] was inactive. In addition, the outcome in assay [7], in assay [8] and in [9] was inactive.
As for `CC(=O)c1ccc2c(c1)[C@H](NC(=O)c1ccc(F)cc1)[C@@H](O)C(C)(C)O2`, the outcome in assay [1], in assay [2], in [3], in assay [4], in assay [5] and in [6] was inactive. The outcome in assay [7], in assay [8] and in assay [9] was inactive.
On to `CC(C)=CCCC(C)CCO` (stereo unspecified), for which the outcome in assay [1], in assay [2], in [3], in assay [4], in assay [5] and in assay [6] was inactive. The compound was called inactive in assay [7], in [8] and in assay [9]. In [10], the AC50 was 65.7 µM (active).
With `Nc1nc2ncc(CNc3ccc(C(=O)N[C@@H](CCC(=O)O)C(=O)O)cc3)nc2c(=O)[nH]1`, the result in assay [1], in assay [2], in assay [3], in [4], in assay [5] and in assay [6] was inactive. The result in assay [7], in [8] and in assay [9] was inactive.
As for `O=C1CCCCCN1`, the outcome in [1], in [2], in assay [3], in assay [4], in [5] and in assay [6] was inactive. For the same compound, the compound was classed as inactive in assay [7], in assay [8] and in assay [9].
As to `O=C1OC(=O)C2C3C=CC(C3)C12` (stereo unspecified), the result in [1], in assay [2], in assay [3], in [4], in [5] and in [6] was inactive. For the same compound, the compound was classed as inactive in assay [7], in [8] and in assay [9].
On to `C[C@](N)(Cc1ccc(O)c(O)c1)C(=O)O`, for which the result in [1], in assay [2], in [3], in [4], in assay [5] and in assay [6] was inactive. The result in assay [7], in assay [8] and in assay [9] was inactive.
With `CCOc1cccc(-n2cc(C(=O)N3CCN(c4cc(C(=O)O)c5ccccc5c4)CC3)nc2-c2ccc(C)cc2)c1`, the result in [1], in [2], in [4], in assay [5], in assay [6] and in assay [7] was inactive. Besides, the call in assay [8] and in [9] was inactive. The concentration at half-maximal activity (AC50) in [3] was 27.1 µM (active).
For `On1ccccc1=S`, in assay [1], the AC50 was 8.78 µM (active). Further, the call in [2], in [3], in [4], in assay [5], in [6] and in assay [7] was inactive. Also, the compound was called inactive in [8] and in assay [9].
For `COc1ccc(/C=C/S(=O)(=O)NC(=O)c2ccc(C)cc2Cl)cc1`, the result in [1], in [2], in assay [3], in assay [4], in assay [5] and in assay [6] was inactive. The call in [7], in [8] and in assay [9] was inactive.
As for `C=CCCCCCCCCC(=O)O`, the result in assay [1], in assay [2], in assay [3], in [4], in [10] and in assay [5] was inactive. Further, the outcome in assay [6], in assay [7], in assay [8] and in assay [9] was inactive.
